Among all 2,100 compounds or so, about 260 (12%) were called active. About 58% were inconclusive and are not listed. Some of the results follow. A number with no mark means an inactive call. Calls follow the shape of the dose curve; as a rule, active = well fitted cell-killing curve with a large enough effect; inconclusive = small, poorly fitted or top-dose-only effect, or effect the other way; inactive = flat fitted curve, though single readings scatter.
Potency is read from the fitted curve at half-maximal effect.

This assay in a line: Viability Counterscreen for Confirmatory qHTS for Inhibitors of ATXN expression. Also: nearly all actives have a fitted effect of over 50% in size. The settings on record: HEK-293 ATXN2-luc cells viability, CellTiter-Fluor, 24 h; activity change, negative = cytotoxicity: at the top concentration. In outline:
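Cells with an ATXN2-luciferase reporter were dosed in a dilution series for 24 h at 37 degrees C. Viability was read first with Gly-Phe-AFC at 25 uM final (fluorescence, ex 405/em 540), then SteadyGlo luminescence. Medium-only wells defined 100% inhibition.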
Turning to `O=C(N/N=C\c1c(O)ccc2ccccc12)c1ccc(S(=O)(=O)N2CCCCC2)cc1`, the “activity change, negative = cytotoxicity” value is -12.7% [at 57.5 µM].

Consider `COc1ccc(C(=O)NCC(=O)N/N=C/c2ccc([N+](=O)[O-])s2)cc1OC`, for which the Potency is 22.4 µM (active).

For the compound `COc1cc(C(=O)OC(C)C(=O)N2CCc3ccccc3C2)ccc1OCC(=O)N1CCOCC1` (stereo not drawn), the “activity change, negative = cytotoxicity” value was -8.5%.

With `COc1ccc(C2CC(c3cccc(Br)c3)=NN2c2ccc(S(N)(=O)=O)cc2)cc1` (stereo not drawn), the “activity change, negative = cytotoxicity” value is -13.6% [at 57.5 µM].

Turning to `Cc1cccc(/C=N/NC(=O)c2cccc(Cl)c2)n1`, the “activity change, negative = cytotoxicity” value was -18.5%.

Turning to `Cc1cccc(OCCn2cc(/C=N/NC(=O)c3ccncc3)c3ccccc32)c1`, the “activity change, negative = cytotoxicity” value was -6.67%.

With `CCOC(=O)C1=CCN(S(=O)(=O)c2ccc(C)cc2)C1c1cccc(Cl)c1` (stereo not drawn), the “activity change, negative = cytotoxicity” value was -25.1% [at 57.5 µM].

As to `O=C(C(Br)=Cc1ccccc1)c1ccccc1`, the Potency is 7.94 µM (active).

In the case of `CCCC/C(C)=N/NC(=O)c1cn(-c2ccccc2)nc1-c1ccccc1`, the “activity change, negative = cytotoxicity” value is 4.09%.

For `COc1ccccc1-c1ccc2c(c1)C(C)(Cc1cccc(F)c1)C(=O)N2` (stereo not drawn), the “activity change, negative = cytotoxicity” value was -27.1% [at 57.5 µM].

Take `CC(NC(=O)Nc1cccc([N+](=O)[O-])c1)(C(F)(F)F)C(F)(F)F`: the “activity change, negative = cytotoxicity” value is -28.5% [at 57.5 µM].

Take `CCOCCn1ccc2c(OCC(=O)Nc3ccc(OC)c(OC)c3)cccc2c1=O`: the “activity change, negative = cytotoxicity” value was -12%.

Regarding `O=C1/C(=C/c2ccncc2)CCC/C1=C\c1ccncc1`, the Potency was 10 µM (active).

`COc1cc2c(cc1OC)C(C)N(C(=O)c1cc3c(s1)-c1ccccc1OC3)CC2` (stereo not drawn): the “activity change, negative = cytotoxicity” value is -24.3% [at 57.5 µM].

In the case of `O=C(CC1Sc2ccccc2NC1=O)NNc1cccc(Cl)c1Cl` (stereo not drawn), the “activity change, negative = cytotoxicity” value is -3.89%.

Turning to `COc1ccccc1Cc1c(-c2ccco2)nc2c(C)cc(Br)cn12`, the Potency is 10 µM (active).

Take `COC(=O)[C@H]1C[C@H](OC(=O)NC2CC2)[C@@]2(O)CN(S(=O)(=O)c3ccc(C)cc3)CC2[C@H]1C(=O)OC` (stereo partly drawn): the “activity change, negative = cytotoxicity” value was -1.83%.

With `CCC(C)(C)c1ccc(Oc2ccc(N)cc2)cc1`, the “activity change, negative = cytotoxicity” value is -9.83% [at 57.5 µM].

With `CC(C)Nc1nc(-c2ccccn2)nc(-c2ccccc2)c1C#N`, the “activity change, negative = cytotoxicity” value is -20.8% [at 57.5 µM].

For `O=[N+]([O-])c1ccc(O)c(/C=N/Nc2ncnc3c2cnn3-c2ccccc2)c1`, the Potency is 12.6 µM (active).

For the compound `CCn1c2ccccc2c2cc(/C=N/n3cnnc3)ccc21`, the “activity change, negative = cytotoxicity” value was -18.4%.

As to `CC(O)(c1ccccc1)c1nc(-c2ccncc2)cs1` (stereo not drawn), the “activity change, negative = cytotoxicity” value is -3.76%.

Regarding `Cc1nnc(SCC(N)=O)n1CC1CCCO1` (stereo not drawn), the “activity change, negative = cytotoxicity” value is -18.5% [at 57.5 µM].

In the case of `CC(=O)c1ccc(C(=O)Nc2nnc(-c3ccc(Cl)cc3)o2)cc1`, the “activity change, negative = cytotoxicity” value is -8.23%.

Turning to `CCn1c2ccccc2c2cc(NC(=O)COC(=O)c3cc(S(=O)(=O)N4CCCCC4)ccc3Cl)ccc21`, the “activity change, negative = cytotoxicity” value was 1.01%.

As to `OC1(c2ccc(Br)cc2)CCNCC1`, the “activity change, negative = cytotoxicity” value is -4.89%.

On to `CC1CCN(Cc2c(C(=O)N/N=C/c3cc(Cl)ccc3O)nnn2-c2nonc2N)CC1`, for which the “activity change, negative = cytotoxicity” value is -9.41%.

`Cn1c(/C=C/c2ccc(Cl)cc2Cl)c([N+](=O)[O-])c(=O)n(C)c1=O`: the Potency is 22.4 µM (active).

For the compound `COc1cc(/C=C2\COC/C(=C\c3cc(OC)c(OC)c(OC)c3)C2=O)cc(OC)c1OC`, the Potency is 1.78 µM (active).

In the case of `Cc1cccc(NC(=O)CCC(=O)N/N=C/c2ccc(O)cc2O)c1`, the “activity change, negative = cytotoxicity” value was -20.9%.

In the case of `Nc1cc2c3c(cccc3c1)C(=O)N(CCN1CCCC1)C2=O`, the Potency is 22.4 µM (active).

Consider `Nc1cccc2nc3ccccc3cc12`, for which the “activity change, negative = cytotoxicity” value was 2.62% [at 57.5 µM].

Turning to `CO[C@@]12[C@@H]3N[C@@H]3CN1C1=C(C(=O)C(N)=C(C)C1=O)[C@@H]2COC(N)=O`, the “activity change, negative = cytotoxicity” value was 9.55%.

`O=C(Cn1cnc([N+](=O)[O-])c1)Nc1cc(Oc2ccc(Cl)cc2Cl)cc([N+](=O)[O-])c1`: the Potency is 3.16 µM (active).

Regarding `CC(C)N(Cc1ccccc1)C(=O)/C=C/c1ccccc1[N+](=O)[O-]`, the “activity change, negative = cytotoxicity” value is -23.4% [at 57.5 µM].

In the case of `CC(=O)Nc1ccc(NC2=Nc3ccccc3N3C2=Nc2c(c(C)nn2-c2ccccc2)C3c2ccccc2)cc1` (stereo not drawn), the “activity change, negative = cytotoxicity” value was 21.2%.

`O=C(NC(=S)N1CCN(c2ccc(F)cc2)CC1)c1cccs1`: the “activity change, negative = cytotoxicity” value is -5.03%.

Turning to `O=C(N/N=C\c1cc(Br)ccc1O)c1ccc(S(=O)(=O)N2CCCCC2)cc1`, the “activity change, negative = cytotoxicity” value is 7.84%.

`O=C(CNC(=O)C1COc2ccccc2O1)N/N=C/c1ccc(O)cc1O` (stereo not drawn): the “activity change, negative = cytotoxicity” value is -22.9%.

On to `Cc1cc(C2=NNC(=NC3CC3)SC2)c(C)n1-c1ccccc1F`, for which the “activity change, negative = cytotoxicity” value is -26.7%.

`Cc1cc(C(=O)CN2C(=O)c3ccccc3S2(=O)=O)c(C)n1CC1CCCO1` (stereo not drawn): the “activity change, negative = cytotoxicity” value is -6.33% [at 57.5 µM].

Take `COc1cccc(/C=N/NC(=O)c2cc3c(OC)cccc3[nH]2)c1O`: the “activity change, negative = cytotoxicity” value is -32.3% [at 57.5 µM].

Take `O=C(NC(=S)NCc1nc2ccccc2[nH]1)c1ccc(F)cc1`: the “activity change, negative = cytotoxicity” value is -4.93%.

With `COc1ccc(/C=C/C(=O)c2ccc([N+](=O)[O-])o2)cc1OC`, the Potency is 8.91 µM (active).

As for `CC(C)COCc1ccc(O)c2ncccc12`, the “activity change, negative = cytotoxicity” value is -28.8%.

On to `O=C(CNC(=O)c1ccccc1Br)N/N=C/c1cc(Br)ccc1O`, for which the “activity change, negative = cytotoxicity” value is -2.53%.

`COc1ccc(-c2sc3ccc(OC)cc3c2-c2ccc(O)cc2)cc1`: the “activity change, negative = cytotoxicity” value was -24.2%.

Take `CCOC(=O)c1cnc(-n2nc(C)cc2C)nc1NC1CCCC1`: the “activity change, negative = cytotoxicity” value is -24.9%.

Take `Cc1nc(-c2ccc(Cl)cc2)sc1C(=O)NN`: the “activity change, negative = cytotoxicity” value is -25.7% [at 57.5 µM].

As to `COc1ccc(/C=N/Nc2cc(N3CCCC3)nc(N3CCCC3)n2)cc1`, the Potency was 3.16 µM (active).

For the compound `Cn1c(N)c(C(=O)Nc2ccc(-c3ccccc3)cc2)sc1=S`, the “activity change, negative = cytotoxicity” value was -20.9% [at 57.5 µM].

As for `CCOc1cc(/C=C(/C#N)c2nc3ccccc3[nH]2)ccc1Oc1ccc([N+](=O)[O-])cn1`, the “activity change, negative = cytotoxicity” value is -26% [at 57.5 µM].

As for `CCc1cc(C)cc(OCCNC(=O)c2cncc(Br)c2)c1`, the “activity change, negative = cytotoxicity” value was -9.86% [at 57.5 µM].

As for `COC(=O)c1c(C)oc2ccc(N(C(=O)c3ccncc3)S(=O)(=O)c3ccc(C)cc3C)cc12`, the “activity change, negative = cytotoxicity” value is -23.2%.

For the compound `O=C(c1cccc(Cl)c1)c1nn(-c2ccccc2)c(=O)cc1C(F)(F)F`, the Potency was 35.5 µM (active).

In the case of `CCOC(=O)[C@H]1[C@H]2COc3ccc(OC)cc3[C@@H]2N2C(=O)c3cc(OC)c(OC)cc3NC(=O)[C@@]12C`, the “activity change, negative = cytotoxicity” value is -13%.

As to `O=C(Nc1ccc(N2CCOCC2)c(Cl)c1)c1c(F)c(F)c(F)c(F)c1F`, the “activity change, negative = cytotoxicity” value was -11%.

Regarding `NC(N)=N/N=C/c1ccc(Cl)c(Cl)c1`, the Potency is 28.2 µM (active).

For `CC1(C(=O)NCc2ccco2)CCN1C(=O)C1(c2ccccc2)CC1` (stereo not drawn), the “activity change, negative = cytotoxicity” value was -2.76%.

For the compound `CCOC(=O)c1ccc(/C=C2/C=C(c3ccccc3)N(c3ccc(Cl)c(C(=O)O)c3)C2=O)cc1`, the “activity change, negative = cytotoxicity” value was -28.3% [at 57.5 µM].

Consider `CC(=O)c1cccc(-c2csc3ncnc(Sc4nnnn4C)c23)c1`, for which the Potency was 11.2 µM (active).

For the compound `CC(C)CC(=O)NC(=S)NNC(=O)c1ccc(NC(=O)C2CCCCC2)cc1`, the “activity change, negative = cytotoxicity” value was 4.48%.

`COc1ccc(Nc2oc(COc3ccccc3OC)nc2C#N)cc1`: the “activity change, negative = cytotoxicity” value is 0.396%.

As for `Cc1cc(N2CCN(c3nc(-c4ccccc4)cs3)CC2)c2ccccc2n1`, the “activity change, negative = cytotoxicity” value is -13.9%.

As for `Cc1cc(C)cc(OCC(=O)NNC(=S)NC(=O)C2CC2)c1`, the “activity change, negative = cytotoxicity” value is 1.25%.

`CCCCC(=O)NC(c1ccc(Cl)cc1Cl)c1ccc2cccnc2c1O` (stereo not drawn): the “activity change, negative = cytotoxicity” value is -18.5%.

For `CC(C)CCNC(=O)COc1cccc2c1OC(C)(C)C2`, the “activity change, negative = cytotoxicity” value is -12.4% [at 57.5 µM].

For the compound `CCc1nnc(NC(=O)c2ccc(S(=O)(=O)N(C)c3ccccc3)cc2)o1`, the “activity change, negative = cytotoxicity” value was -10.3%.

For the origin of these results see PubChem BioAssay AID1745850 (National Center for Advancing Translational Sciences (NCATS), 2022).
